Shown are actives, neighbours in structure and some others; about 3.8% of the full set was active somewhere.
HSF1 inh – HSF1 inhibition. AID 2098. activity change, negative = inhibition, % at 7.5 µM (by protocol). NIH3T3-HGL HSE-luciferase, MG132-induced, luminescence 8 h; stronger effect = lower value. actives 0.77% (n = 300,000);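 active means more than half of replicate wells show activity change below -50%, luminescence cut by over half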;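 further: luciferase reports HSF-1 transcriptional activity via heat shock element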
NALP1 yeast inh – blocks the NALP1 inflammasome reconstituted in yeast; S. cerevisiae NALP1/ASC/caspase-1 growth, X-gal OD620, 72 h; inhibition, % at 10 µM; actives 0.61% (n = 280,000); in the data active means inhibition mostly above about 24%, no sharp cut-off; inactive means mostly below about 32%
Hsp70 activator – Hsp70 transcriptional activation, primary screen. HeLa Hsp70 promoter luciferase reporter, luminescence; scaled: vehicle 0, proteasome-inhibitor control 100%. activation, % at 10 µM. actives 0.04% (n = 200,000). AID 1203;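 active means activation above the mean across all tested compounds plus 3 SD, cutoff set per campaign, cut at about 5.5% in these data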
HSF1 activator – increases HSF-1 driven luciferase reporter signal | actives 1.7% (n = 300,000) | NIH3T3-HGL HSF-1 luciferase reporter, MG132, 8 h; 100% = twice DMSO control signal | activation, % at 9 µM;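 active means mean replicate activation of at least 50% with a set share of replicates each reaching 50%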
HSP90 refold inh – inhibitors of HSP90 luciferase refolding in rabbit reticulocyte lysate. inhibition, % at 5.6 µM. AID 1789. luciferase refolding luminescence, 3 h. actives 0.91% (n = 290,000);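 active means inhibition above the screen-wide mean plus 3 SD, computed separately per campaign, cut at about 16% in these data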;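 further: inhibitors lower the luminescence because luciferase stays unfolded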
p-CIP stab down – p/CIP protein destabilization. actives 0.01% (n = 290,000). decrease of EGFP signal, % at 10 µM. Q05BA5. F442A p/CIP-EGFP cells, EGFP fluorescence, 16 h. AID 1984;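 active means EGFP signal decrease of at least 30% at 10 µM or well 3 SD below plate mean, unless failing retest; inactive means the rest, including hits failing retest or dose response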
HSP90 inh confirm – HSP90 inhibition, confirmation assay. shares compounds with HSP90 refold inh. inhibition, % at 5.9 µM. actives 64% (n = 2,300). rabbit reticulocyte lysate, luciferase refolding luminescence, 3 h; in the data active means inhibition above about 18%
luciferase ctr – blocks native firefly luciferase in HSP90 counter-screen. shares compounds with HSP90 refold inh. purified native firefly luciferase, luminescence. inhibition, % at 5.9 µM. actives 48% (n = 2,300). AID 1847;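 active means inhibition above the mean inhibition of all tested sample wells plus 3 SD, cut at about 10% in these data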
Target sequence (P08659 whole entry, looked up): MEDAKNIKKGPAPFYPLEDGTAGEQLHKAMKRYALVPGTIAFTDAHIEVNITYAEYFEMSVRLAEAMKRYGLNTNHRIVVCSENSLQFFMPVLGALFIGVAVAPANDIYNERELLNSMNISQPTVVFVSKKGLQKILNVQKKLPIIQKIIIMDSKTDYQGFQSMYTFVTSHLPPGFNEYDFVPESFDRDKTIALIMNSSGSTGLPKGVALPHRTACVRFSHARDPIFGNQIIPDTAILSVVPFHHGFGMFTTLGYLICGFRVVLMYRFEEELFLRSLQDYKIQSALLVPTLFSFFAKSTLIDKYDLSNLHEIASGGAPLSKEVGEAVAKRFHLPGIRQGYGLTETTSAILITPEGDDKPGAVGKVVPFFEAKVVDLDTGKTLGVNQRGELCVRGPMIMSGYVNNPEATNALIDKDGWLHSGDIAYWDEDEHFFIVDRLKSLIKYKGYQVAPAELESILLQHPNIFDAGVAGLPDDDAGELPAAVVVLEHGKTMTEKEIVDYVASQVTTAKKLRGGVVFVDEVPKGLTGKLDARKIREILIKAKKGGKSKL
Hits are given with their value; n = inactive; x = not tested or not shown.

SMILES | HSF1 inh | NALP1 yeast inh | Hsp70 activator | HSF1 activator | HSP90 refold inh | p-CIP stab down | HSP90 inh confirm | luciferase ctr
Cc1cc(OCC(=O)N2CCC(C(N)=O)CC2)c2c3c(c(=O)oc2c1)CCCC3 | n | n | x | n | n | n | x | x
O=C1NC(=O)C(=Cc2cccc(OCCOc3ccccc3)c2)C(=O)N1 | n | n | x | n | n | n | x | x
CC1CCCCC1NC1CCN(C)CC1 (configuration not stated) | n | n | x | n | n | n | x | x
COc1ccccc1-n1c(-c2ccccc2)nc2ccccc2c1=O | n | n | x | n | n | n | x | x
COc1ccc(CN2CCN(Cc3ccccc3F)CC2)cc1 | n | n | x | n | n | n | x | x
CNC(=O)Oc1ccc(-c2cn3cc(C)ccc3n2)cc1 | n | n | n | n | 55.7 | n | 67.9 | 51.7
CCOC(=O)c1c(C)[nH]c(C)c1C(=O)C(Cc1ccccc1)N(C)C (configuration not stated) | n | n | x | n | 22.1 | n | n | n
CNC(=O)NC(O)C(Cl)(Cl)Cl (configuration not stated) | n | n | x | n | n | n | x | x
O=C1CC(c2cccnc2)=NN1c1ccccc1 | n | n | n | n | 28.1 | n | n | n
COCCCn1c(N)c(C(=O)OCCOC)c2nc3ccccc3nc21 | n | n | n | n | 22.1 | n | n | n
CCOP(=O)(OCC)C(Cc1ccccc1)NC(C)=O (configuration not stated) | n | x | x | n | n | n | x | x
CN(C)C(Cc1ccccc1)C(=O)c1ccccc1 (configuration not stated) | n | n | n | n | n | n | x | x
Cc1ccc(-n2c(O)c(/C=N/Nc3ccccc3)c(=O)[nH]c2=O)cc1C | n | n | x | n | n | n | x | x
CN1CCN2c3ccc(N)cc3CC3(C(=O)NC(=O)NC3=O)C2C1 (configuration not stated) | n | x | x | n | 20.2 | n | n | n
CCOC(=O)c1c(NS(=O)(=O)c2ccccc2)n(CCCOC)c2nc3ccccc3nc12 | n | n | n | n | 22.2 | n | n | n
Cc1ccc(OCCOc2cccc(C=C3C(=O)NC(=O)NC3=O)c2)c(C)c1 | n | n | x | n | 23.4 | n | 39.3 | 17.0
O=C(O)CC1OCC=C2CN3CCC45c6ccccc6NC4C1C2CC35 (configuration not stated) | n | n | x | n | n | n | x | x
CN1CCN(c2cccc3c2C(=O)c2ccccc2C3=O)CC1 | n | n | n | n | 19.0 | n | 20.2 | n
CCOP(=S)(NN(Cc1ccccc1)C(=O)c1ccccc1)OCC | n | n | n | n | 42.3 | n | n | n
Cc1ccccc1-n1c(O)c(/C=N/NC(=O)c2ccccc2O)c(=O)[nH]c1=S | -54.9 | x | x | n | 21.3 | n | 51.7 | 48.5
O=C(C[N+]12CCC(CC1)C(CO)C2)c1ccc(Br)cc1 (configuration not stated) | n | n | x | n | n | n | x | x
O=S1(=O)N(Cc2ccc(F)cc2)CCCN1Cc1ccccc1Cl | n | n | x | n | n | n | x | x
CCOc1cc(/C=C2\C(=O)NC(=O)N(CCc3ccc(F)cc3)C2=O)ccc1O | n | x | x | n | 38.0 | n | n | n
CCOc1cc2c(cc1OCC)-n1cccc1C(c1ccccc1O)NC2 (configuration not stated) | n | n | x | n | n | n | x | x
CCCCCn1c(NC(=O)c2ccco2)c(C(=O)OCC)c2nc3ccccc3nc21 | n | n | n | n | n | n | x | x
SMILES | HSF1 inh | NALP1 yeast inh | Hsp70 activator | HSF1 activator | HSP90 refold inh | p-CIP stab down | HSP90 inh confirm | luciferase ctr
COC(=O)C1=C(c2cc3ccccc3o2)C[C@@H]2CC[C@H]1N2C(=O)NC(C)C | n | x | x | n | x | x | x | x
CC(C)(C)c1ccc(O)c(N=Cc2c(O)ccc3ccccc23)c1 | n | n | x | n | 29.8 | n | 30.2 | n
Cc1nc2c(=O)n(C)c(=O)nc-2n(C)n1 | -93.9 | n | n | n | 77.8 | n | 79.9 | 83.5
O=C(O)CC1OCC=C2CN3CCC45C6=CC(=O)C(=O)C([N+](=O)[O-])=C6NC4C1C2CC35 (configuration not stated) | n | n | x | n | 35.0 | n | 71.6 | n
COc1ccc(N/N=C/c2c(O)n(-c3ccc(C)c(C)c3)c(=O)[nH]c2=O)cc1 | n | n | n | n | 18.9 | n | 28.9 | n
CCCCNC(=O)c1c(N)n(CCCOC)c2nc3ccccc3nc12 | n | n | n | n | n | n | x | x
COc1ccccc1-n1c(-c2cccs2)nc2ccccc2c1=O | n | n | n | n | 17.3 | n | n | n
